PubChem BioAssay (NCI)
Compounds without any hit were thinned out: in the full panel of roughly 83,000, 20% have a hit.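 Results are percent growth after 48 hours of single-concentration exposure. 100 means growth as in untreated cells, lower positive values show inhibition; negative values down to -100 show cell death.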 Values without a mark were called inactive. Active and inactive are the calls of the source. Rule for the calls: active = growth percent below 10; inactive = the rest.

Assays:
Experiment in all cases: NCI-60 one-dose screen, 48 h (100 = growth as untreated, 0 = no growth, -100 = all killed)
Details in all cases: 10 µM
SK-MEL-2 melanoma = test system: SK-MEL-2 melanoma
SN12C renal = test system: SN12C renal
UO-31 renal = test system: UO-31 renal
TK-10 renal = test system: TK-10 renal
ACHN renal = test system: ACHN renal
CAKI-1 renal = test system: CAKI-1 renal
A498 renal = test system: A498 renal
CCRF-CEM leukemia = test system: CCRF-CEM leukemia
MOLT-4 leukemia = test system: MOLT-4 leukemia
SR leukemia = test system: SR leukemia
RPMI-8226 leukemia = test system: RPMI-8226 leukemia
OVCAR-8 ovarian = test system: OVCAR-8 ovarian
OVCAR-5 ovarian = test system: OVCAR-5 ovarian
OVCAR-4 ovarian = test system: OVCAR-4 ovarian
SK-OV-3 ovarian = test system: SK-OV-3 ovarian
IGROV1 ovarian = test system: IGROV1 ovarian
OVCAR-3 ovarian = test system: OVCAR-3 ovarian
HS 578T breast = test system: HS 578T breast
NCI/ADR-RES ovarian = test system: NCI/ADR-RES ovarian

Structure (SMILES)	growth (SK-MEL-2 melanoma)	growth (SN12C renal)	growth (UO-31 renal)	growth (TK-10 renal)	growth (ACHN renal)	growth (CAKI-1 renal)	growth (A498 renal)	growth (CCRF-CEM leukemia)	growth (MOLT-4 leukemia)	growth (SR leukemia)	growth (RPMI-8226 leukemia)	growth (OVCAR-8 ovarian)	growth (OVCAR-5 ovarian)	growth (OVCAR-4 ovarian)	growth (SK-OV-3 ovarian)	growth (IGROV1 ovarian)	growth (OVCAR-3 ovarian)	growth (HS 578T breast)	growth (NCI/ADR-RES ovarian)
COc1cc(-c2nc3ccc(C)cc3[nH]2)ccc1OCc1nnc(-c2ccc(CC(C)C)cc2)o1	97.3%	92%	77.8%	119%	107%	95.1%	81.8%	80.3%	82.4%	-2.79% (active)	68.9%	97.8%	102%	91.2%	94.4%	91.4%	101%	84%	96%
Nc1ccccc1NC(=O)CCCCCCC(=O)Nc1ccc2c(c1)/C(=C/c1ccc[nH]1)C(=O)N2	-1.9% (active)	17.4%	29.1%	48.1%	77%	49.8%	-0.734% (active)	5.46% (active)	9.11% (active)	26.8%	-17.6% (active)	26.2%	67%	35.1%	38.4%	49.7%	29.3%	27.5%	93.1%
O=C(Nc1ccc(CN2CCOCC2)cc1)c1ccc(-c2cc(Cl)ccc2Cl)o1	55.5%	63.4%	25.4%	49.4%	41.8%	43.5%	87.1%	38.6%	42.9%	-12.9% (active)	-5.45% (active)	36%	72.1%	50.6%	81.5%	34%	70.9%	72.2%	46.9%
O=NN(CC(=O)N/N=C/C=C\c1ccccc1)CC(=O)N/N=C/C=C/c1ccccc1	111%	78.1%	91.9%	131%	86.4%	91.3%	105%	94.9%	96.9%	85.7%	95.2%	51%	94.6%	97.2%	102%	84%	103%	80.5%	103%
CCn1nc(-c2ccc(C(=O)OC)cc2)nc2c(=O)n(C)c(=O)nc1-2	96.6%	76.6%	49.9%	85.7%	-53.4% (active)	63.7%	108%	83.9%	101%	7.67% (active)	61.2%	45.8%	105%	14.1%	9.16% (active)	87.4%	25.7%	35.6%	70%
COc1cc2nc(Sc3sc(N)nc3C)n(-c3ccc(Oc4ccccc4)cc3)c(=O)c2cc1OC	107%	79.7%	76.1%	98.1%	81.5%	94.1%	82.1%	64.5%	54%	-43.4% (active)	67.6%	85%	106%	50.7%	114%	107%	93.5%	88.5%	75.2%
Cc1ccc([P+](Cc2ccc([N+](=O)[O-])cc2)(c2ccc(C)cc2)c2ccc(C)cc2)cc1	-21.6% (active)	67.6%	70.5%	49.1%	97.5%	94.7%	65.6%	24.5%	52.4%	3.65% (active)	-25.3% (active)	40.3%	72.9%	31.1%	74.7%	11.9%	25.7%	86.9%	100%
C=CCNC(=S)NN	99.1%	81.7%	61.7%	96.2%	94.1%	91.6%	81%	63.2%	64.6%	54.6%	74.2%	71.2%	69.7%	96.8%	98.4%	45.3%	96.5%	89.5%	82.7%
N=C(N)c1ccc(-c2ccc(-c3cccs3)s2)nc1	97.8%	60.9%	2.6% (active)	47.3%	56.7%	34.2%	-25.6% (active)	31.6%	17.3%	-9.12% (active)	-24.2% (active)	55.7%	62.5%	34.7%	63.4%	70.4%	38.6%	80.1%	84.8%
CCOc1cc(Br)c(C(C)NC(=O)c2cccc(OC)c2)cc1OCC (configuration not stated)	80.9%	78.8%	54.7%	77.8%	95.7%	81.6%	54%	53.7%	49.3%	3.32% (active)	36.3%	84.3%	88.7%	64.5%	96%	73.8%	74.8%	75.5%	94.4%
COc1ccc(-c2cc(/C=C3\C(=O)Nc4cc(Cl)ccc43)[nH]n2)cc1	-0.387% (active)	41.7%	27.2%	58.1%	44.9%	29.6%	58.3%	18.6%	21.7%	19.3%	19.7%	48.1%	69.4%	64.1%	28.8%	42.6%	-3% (active)	-4.18% (active)	9.42% (active)
N=C(N)c1ccc(-c2ccc(-c3ccccc3)s2)cc1F	-83.8% (active)	-83.6% (active)	-91.2% (active)	-95% (active)	-98.3% (active)	-81.3% (active)	-88.6% (active)	-60.9% (active)	-75.5% (active)	-11.6% (active)	-60.2% (active)	-32.9% (active)	-96.8% (active)	-57.2% (active)	-92.4% (active)	-51.2% (active)	-94.6% (active)	-41.6% (active)	-50.8% (active)
COc1ccc(-c2nc(-c3ccccc3)c(-c3ccccc3)[nH]2)cc1OC1CCCC1	66.2%	62.5%	67.4%	88.4%	54.4%	71%	-9.35% (active)	50.7%	40.8%	41.9%	56.6%	74.9%	82.7%	81.6%	89.3%	105%	81.4%	86.5%	79.5%
COc1cc(-c2nc3ccc(C)cc3[nH]2)ccc1OCC(=O)N=Nc1c(O)[nH]c2ccccc12	-52.9% (active)	-61.8% (active)	95.9%	10.3%	14%	-46.3% (active)	75.5%	-50% (active)	-65% (active)	-36.7% (active)	-54% (active)	-72.8% (active)	-32.4% (active)	-82.2% (active)	-3.57% (active)	-27.4% (active)	-94.5% (active)	–	87.5%
O=CNc1c(Cl)cc2c(c1Cl)Cc1cc([N+](=O)[O-])ccc1-2	38.1%	80.6%	71.7%	90.3%	68.7%	82.1%	85.9%	14.7%	33%	57%	13.9%	58.8%	82.3%	50.8%	68%	38.6%	41%	75.3%	57.4%
N#Cc1cnc2ccc(NCc3cnc[nH]3)cc2c1Nc1ccc(F)c(Cl)c1	32.5%	46.5%	51.5%	11.8%	24.6%	43.6%	52.4%	71.3%	79.6%	66.1%	83.2%	46.6%	82.7%	42.9%	39.9%	22.4%	49.7%	90.9%	98.7%
COc1ccc(-c2nc3sc(-c4ccccc4)c(-c4ccccc4)n3c2/C=C/c2ccc(F)cc2)cc1	89.3%	86.7%	82.7%	115%	78.9%	67%	108%	88.1%	74.8%	90.5%	95.5%	85%	88.2%	83.2%	91.1%	115%	94.1%	95.8%	103%
